Screens (PubChem)
Compounds with a hit are over-represented: about 4.9% of the library has one in this group of screens.
PP1 inh – counter-screen for PP5 inhibitors: inhibitors of human PP1-alpha; P62136; purified PP1alpha, OMFP fluorescence; inhibition, % at 6.7 µM; 320,000 compounds, 0.9% hits; AID 2235;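 active = inhibition above the mean inhibition of all tested compounds plus 3 SD, computed separately for each screening campaign, cut at about 15% in these data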
Beta cell apopt – blocks beta cell apoptosis; INS-1E cytokine-induced death, ATP luminescence, 48 h; percent of positive-control rescue, neutral wells zero; protection from apoptosis, % (test concentration not listed); 300,000 compounds, 0.8% hits; AID 435005;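 active = Every replicate reaches about 75%, or at least half do and their mean reaches it too, limit read from the data; inconclusive = At least half of replicates reach the limit but their mean does not; inactive = Under half of replicates reach the limit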;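 note: 0% = cytokine-treated negative control wells and 100% = positive control rescue; higher means more ATP so stronger rescue from cytokine killing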
CSC inhib – cancer stem cell inhibition | cancer stem cell-like cells viability, luminescence | inhibition, % at 7.5 µM | 300,000 compounds, 1.1% hits | AID 2717; in the data active = inhibition above about 75%; inconclusive = no clear call, values can overlap the other calls; tested in HMLE shEcad cells
Calb FLC – affects C. albicans growth with fluconazole; C. albicans CaCi-2 (fluconazole-resistant clinical isolate) + fluconazole, Alamar Blue growth, 48 h; growth inhibition, % (concentration not given with the values); 300,000 compounds, 0.57% hits; AID 1979;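 active = growth inhibition above about 58% in most replicates, limit read from the data, passing the limit was not always enough; inconclusive = exactly half the replicates above a set limit; inactive = most replicates below a set limit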;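 note: all wells also contain fluconazole at 8 µg/ml as a sub-toxic cotreatment; 0% = median of DMSO wells and 100% = median of geldanamycin control wells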
PP5 inh – PP5 (human) phosphatase inhibition; purified PP5c, OMFP substrate fluorescence; AID 1987; inhibition, % at 6.7 µM; 320,000 compounds, 0.18% hits;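 active = inhibition above the campaign's mean inhibition across all tested compounds plus 3 SD, cut at about 9.5% in these data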;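 note: 0% = DMSO only and 100% = 100 µM cantharidin control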
Target sequence (P53041 whole entry, looked up): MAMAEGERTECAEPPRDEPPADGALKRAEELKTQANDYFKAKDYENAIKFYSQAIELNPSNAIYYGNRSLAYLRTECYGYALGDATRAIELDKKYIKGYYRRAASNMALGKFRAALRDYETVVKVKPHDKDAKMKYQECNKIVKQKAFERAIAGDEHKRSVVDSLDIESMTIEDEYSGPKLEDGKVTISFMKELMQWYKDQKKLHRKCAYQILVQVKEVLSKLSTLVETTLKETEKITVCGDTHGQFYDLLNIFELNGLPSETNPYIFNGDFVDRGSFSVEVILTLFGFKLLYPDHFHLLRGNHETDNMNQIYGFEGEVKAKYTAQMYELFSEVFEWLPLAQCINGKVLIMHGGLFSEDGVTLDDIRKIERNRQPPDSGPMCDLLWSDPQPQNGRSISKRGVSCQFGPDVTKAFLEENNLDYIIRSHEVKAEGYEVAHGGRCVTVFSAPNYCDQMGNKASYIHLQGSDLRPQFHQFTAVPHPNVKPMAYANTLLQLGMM
Mdm2 MdmX PPI – inhibitors of human Mdm2/MdmX interaction; inhibition, % at 8 µM; SaOS-2 split-luciferase Mdm2/MdmX complementation, luminescence; O15151+Q00987; 330,000 compounds, 3% hits;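 active = inhibition of at least 50% at 8 µM in the primary screen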
Mdm2-MdmX conf – confirmation of human Mdm2/MdmX interaction inhibitors; shares compounds with Mdm2 MdmX PPI; Mdm2-MdmX binding, luminescent assay; inhibition, % at 8 µM; 10,000 compounds, 55% hits; in the data active = inhibition above about 40%
FLuc counter – full-length luciferase inhibition in Mdm2/MdmX counter-screen; AID 504607; 6,200 compounds, 77% hits; shares compounds with Mdm2 MdmX PPI; SaOS-2 full-length luciferase counterscreen, luminescence; inhibition, % at 8 µM;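 active = mean inhibition at 8 µM reaching about 37%, which flags the compound as non-specific, limit read from the data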;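 note: p53-null SaOS-2 cells with luciferase driven by a doxycycline-inducible promoter; compound on cells about two nights before reading with doxycycline added after day one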
* marks the source's active call; other numbers are inactive results; ? = inconclusive; · = no result shown.

SMILES	PP1 inh	Beta cell apopt	CSC inhib	Calb FLC	PP5 inh	Mdm2 MdmX PPI	Mdm2-MdmX conf	FLuc counter
Cc1ccc(-c2nnn3c2nc(NC(C)C)c2ccccc23)cc1	2	4	7	-10	2	32	·	·
Cc1ccc2oc(-c3ccc(NC(=O)CC(C)C)cc3)nc2c1	-1	6	8	-9	0	-54	·	·
COc1ccc([N+](=O)[O-])cc1NC(=O)C(C)NNC(=O)c1cccc([N+](=O)[O-])c1 (stereo not drawn)	·	7	7	·	·	35	·	·
COC(=O)C1=C(C)N(CCc2ccccc2)C(=O)C1(NS(=O)(=O)c1ccc(NC(C)=O)cc1)C(F)(F)F (stereo not drawn)	-9	-1	17	3	3	65*	32	59*
O=C(CSc1nnc(-c2ccccc2)n1Cc1ccccc1)NNC(=O)c1ccccc1O	-2	·	·	-4	3	34	·	·
c1ccc2[nH]c(-c3cnco3)cc2c1	-1	-1	-2	-4	1	10	·	·
CC(=O)Nc1ccc(NC(=O)CN(c2ccc(C34CC5CC(CC(C5)C3)C4)cc2)S(C)(=O)=O)cc1	0	13	10	-10	0	56*	29	·
COC(=O)c1ccc(Cn2nnc3c(=O)[nH]c(C4CCN(S(=O)(=O)c5ccc(F)cc5)CC4)nc32)cc1	6	-7	-10	-6	1	30	·	·
COc1ccc(Br)cc1[C@H]1[C@H]2C=CC[C@@H](C)[C@@H]2C(=O)N1Cc1ccccc1	·	·	·	-1	·	58*	37	·
COc1ccc(/C=C/C(=O)c2ccccc2)cc1COc1ccc(F)cc1	3	3	29	-5	1	9	·	·
CCOc1ccc(N2CC(C(=O)N3CCc4ccccc43)CC2=O)cc1 (stereo not drawn)	7	-1	5	-7	0	3	·	·
COc1ccc(/C=C2\SC(=S)N(CCCC(=O)Nc3ccc(O)cc3)C2=O)cc1	-3	2	53	5	1	76*	66*	54*
CCCCCCCN(C(=O)CCl)c1cccc(C)c1	0	11	-4	-13	2	99*	97*	23
Cc1ccc(/C=C2\SC(=S)N(CCCC(=O)Nc3cc(C)on3)C2=O)cc1	-3	-7	-4	5	2	7	·	·
COc1ccc(NC(=O)c2ccccc2NC(=O)CSc2ccc(Cl)cc2)cc1	0	4	-6	-5	4	84*	43*	71*
Cn1c2ccccc2c(=O)c2c(=O)n(Cc3ccccc3)c(-c3ccc(F)cc3)nc21	0	6	-14	11	-2	9	·	·
CC(=O)c1ccc2c(c1)C1C=CCC1C(c1cc3c(cc1Br)OCO3)N2 (stereo not drawn)	6	12	52	-4	2	67*	47*	57*
COc1ccc(C2CC(c3cccc(F)c3)=NN2c2ccc(S(N)(=O)=O)cc2)cc1 (stereo not drawn)	·	·	·	·	·	81*	10	·
CC(C)OCCCN(C)C1CCN(S(=O)(=O)c2csc(C(N)=O)c2)CC1	-2	-5	3	-3	-1	12	·	·
CCCCCCCCn1c(=O)c(C(=O)OC)c(N)c2ccccc21	-4	117*	10	-5	3	75*	6	·
CCOC(=O)C1CCN(Cc2ccc(O)c3ncccc23)CC1	10	85*	41	112*	1	81*	62*	50*
COc1ccc(S(=O)(=O)N(CC(=O)NCc2cccnc2)c2ccc(C)cc2)cc1OC	-1	2	-6	9	2	23	·	·
COc1ccc(N2CCN(C(c3cccs3)C(C)NS(C)(=O)=O)CC2)cc1 (stereo not drawn)	-6	6	-18	-13	1	-10	·	·
NS(=O)(=O)c1ccc(CCNC(=O)c2ccncc2)cc1	6	12	23	17	-8	10	·	·
CC1CCN(c2nnc(-c3cccs3)c3ccccc23)CC1	1	-13	25	10	3	11	·	·
COc1cc(/C=C2/SC(=Nc3ccc(O)cc3)NC2=O)cc(OC)c1O	7	·	·	41	2	62*	61*	62*
O=C(OCc1ccc(Cl)cc1)c1ccccc1C(=O)c1ccccc1	2	5	16	-4	0	-5	·	·
